About 83,000 compounds went through this panel and 20% of them were active in at least one assay; those are over-represented in the sample as a whole.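 Step 1: grow cells in 96-well plates. Step 2: add test compound at a single concentration. Step 3: incubate 48 h. Step 4: record percent growth.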 Active and inactive are the calls of the source.

The subject of this test is HS 578T breast. Kind of test: NCI-60 one-dose screen, 48 h (100 = growth as untreated, 0 = no growth, -100 = all killed). The settings on record: 10 µM unless noted. Here is the method:
Growth inhibition of the HS 578T human tumor cell line is measured as a screen for anti-cancer activity. Cells are grown in 96 well plates and exposed to the test compound for 48 hours. Compounds are tested at a single concentration, which is 10^-5 M for most compounds. The reported endpoint is percent growth (GI% or GIPRCNT), where numbers from 0 - 100% represent growth inhibition, and numbers from -100% - 0 represent cell death. For example, a value of 40 represents 60% growth inhibition. A value of 0 means no net growth occurred over the course of the experiment. A value of -40 indicates 40% of cells at the beginning of the experiment died by the end of the experiment. A value of -100 means all cells are dead at the end of the experiment.
NCI-60 Human Tumor Cell Lines Screen was performed using the standard one-dose NCI protocol, which is described in more detail at https://dtp.cancer.gov/discovery_development/nci-60/default.htm.
Compounds with GIPRCNT values below 10 were considered active. Activity score was based on GIPRCNT using the following formula: […]
Score is 0 for GIPRCNT values of 100 or above, 50 for GIPRCNT values of 0, and 100 for GIPRCNT values of -100.
On to `O=C1[C@@H]2Cc3c([nH]c4ccccc34)[C@@H](c3ccc(Cl)cc3)N2C(=O)CN1C1CCN(Cc2ccccc2)CC1`, for which the growth was 65.9% (inactive). As for `CN1CCN(Cc2ccc(/C=N/Nc3ccnc4cc(Cl)ccc34)cc2)CC1`, the figure is 89.3% (inactive); as for `CN1CCN(CCNc2nc(-c3cccc(NS(=O)(=O)c4cccc5c(N(C)C)cccc45)c3)cs2)CC1`, 87.9% (inactive); as for `CCNC(=O)Oc1ccc(/C(=C(/C)c2ccc(Cl)cc2)c2ccc(OCCN3CCCCCC3)cc2)cc1`, -3.08% (active). The figure for `O=c1nc(Nc2ccc([N+](=O)[O-])cc2O)sc2ccccc12` is 27.4% (inactive); for `Cc1ccccc1NC(=O)Nc1nc2ccc([N+](=O)[O-])cc2s1` it is 24.1% (inactive); for `Clc1cccc(/C=N/Nc2nc(N/N=C/c3cccc(Cl)c3)nc(N3CCCCC3)n2)c1` it is 105% (inactive). In the case of `CN1CCN(c2ccc(Nc3nc(NCCCNS(=O)(=O)c4ccc(Cl)cc4)c4sccc4n3)cc2)CC1`, the growth was 20.2% (inactive). As for `C#CCOc1ccccc1/C=N/Nc1nc(-c2ccc(Cl)cc2)cs1`, the figure is 99.6% (inactive); as for `O=C1[C@H]2Cc3c([nH]c4ccccc34)[C@H](c3ccc(Br)cc3)N2C(=O)CN1C1CCN(CC2CCCCC2)CC1`, 78% (inactive). As for `CCc1cc2c(cc1Cl)nc1c(=O)[nH]c(=O)nc-1n2CCOCC(C)(C)C`, the figure is 101% (inactive); as for `CC(Nc1ncnc2ccc(-c3cnc(N)nc3)cc12)c1ccccc1` (stereo not given), 5.98% (active); as for `O=C(/C=C/c1ccc(Cl)c(Cl)c1)Nc1ncc(Cc2ccc(Cl)c(Cl)c2)s1`, 76.4% (inactive). As for `COc1ccc(OC)c(NC(=O)CCCCCCNC(=O)C(O)(O)C(F)(F)F)c1`, the figure is 49.7% (inactive).

Regarding `N#C/C(=N\Nc1ccc(F)cc1)C(=O)Nc1cc(-c2ccccc2)nn1-c1ccccc1`, the growth was 25.9% (inactive). `CC(=C(c1ccc(OCCN(C)C)cc1)c1ccc(OCCN(C)C)cc1)c1ccc(Cl)cc1`: the growth was -32.5% (active). The figure for `O=C1[C@@H]2Cc3c([nH]c4ccccc34)[C@@H](c3ccc(Cl)cc3)N2C(=O)CN1C1CCN(Cc2c(F)cccc2F)CC1` is 53.8% (inactive); for `CC(=O)N(O)CCCCCNC(=O)CCC(=O)N(O)CCCCCNC(=O)CCC(=O)N(O)CCCCCN(CCCCCCCCCC[P+](c1ccccc1)(c1ccccc1)c1ccccc1)CCCCCCCCCC[P+](c1ccccc1)(c1ccccc1)c1ccccc1` it is 16.3% (inactive). As for `O=C(CCCCCCNC(=O)C(O)(O)C(F)(F)F)Nc1ccc(Br)cc1`, the figure is 15.7% (inactive); as for `C=C(C)[C@@H]1CC[C@]2(COCCCNCCCN)CC[C@]3(C)[C@H](CC[C@@H]4[C@@]5(C)CC[C@H](O)C(C)(C)[C@@H]5CC[C@]43C)[C@@H]12`, -49.1% (active). The figure for `Cn1cc(-c2nn3cc(-c4ccncc4)nc3s2)c2cc(F)ccc21` is 86.7% (inactive); for `CCc1cccc2c3c(sc12)C(c1ccc(F)cc1)C(C#N)=C(/N=C/c1ccc(Cl)cc1)O3` (stereo not given) it is -1.77% (active); for `C#CCN(C)CCCOc1ccc(NCc2ccc(/C=C/C(=O)NO)cc2)cc1Cl` it is 10.7% (inactive). Turning to `O=C(/C=C/c1ccccc1Cl)Nc1ncc(Cc2cc(Cl)ccc2Cl)s1`, the growth is 5.7% (active).

On to `C#C[C@]1(O)CC[C@H]2[C@@H]3CC=C4c5sc(Nc6cc(C)cc(C)c6)nc5CC[C@]4(C)[C@H]3CC[C@@]21C`, for which the growth is -10.8% (active). For `Clc1ccc2[nH]cc(-c3cncn3CCc3ccc4c(c3)OCO4)c2c1`, the growth was 69.7% (inactive).

With `CN1CCN(c2ccc(Nc3nc(NCCNS(=O)(=O)c4ccc5ccccc5c4)c4sccc4n3)cc2)CC1`, the growth is 75% (inactive). The figure for `CCCCc1nc2c(N)nc3ccccc3c2n1Cc1ccc(OC)cc1` is 79.8% (inactive); for `CN1CCN(Cc2ccc(NC(=O)c3cncc(C#Cc4cnc5ccc(OCC(F)F)nn45)c3)cc2C(F)(F)F)CC1` it is -34.1% (active). As for `CC1=C(C)C(=O)C(Nc2cccc(C(=O)OC(C)(C)C)c2)=C(Cl)C1=O`, the growth is 97.2% (inactive). As for `CN(C)CC(=O)Nc1nc(-c2cccc(NS(=O)(=O)c3cccc4c(N(C)C)cccc34)c2)cs1`, the figure is 90.6% (inactive); as for `Cc1csc(/N=C(N)/N=C(\N)c2cccc(Br)c2)n1`, 95.1% (inactive). The figure for `CCOC(=O)c1ccc(NC2=CC(=O)C(C)=C(C)C2=O)cc1` is 94.1% (inactive). As for `CCc1cc(OC(=O)N2CCC(N3CCCCC3)CC2)ccc1Nc1cc(-c2ccc(-n3cccn3)cc2)[nH]n1`, the figure is 66.8% (inactive); as for `O=S(=O)(Oc1ccc(-c2cn3ccoc3n2)cc1)C1CCCCC1`, 102% (inactive); as for `CC(Nc1c(C#N)cnc2ccc(-c3cncc(O)c3)cc12)c1ccccc1` (stereo not given), -18.3% (active).

For the molecule `O=C(/C=C/c1ccccc1)c1cccc(O)c1`, the growth was 114% (inactive). As for `CCCC[n+]1ccc(SCC(=O)n2ccc3ccccc32)c2ccccc21`, the figure is 99.6% (inactive); as for `CN1CCN(c2ccc(Nc3nc(NCCNC(=O)c4ccc(F)cc4)c4sccc4n3)cc2)CC1`, 75.6% (inactive); as for `COc1ccc2c(c1)C=CC1(O2)Oc2ccc(OC)cc2C=C1C` (stereo not given), 22.3% (inactive).

Values taken from PubChem BioAssay (NCI).
